RAD54 branch: RAD54 (human) branch migration inhibition | 360,000 compounds, 0.14% hits | AID 602329 | RAD54 Holliday junction branch migration, FAM/BHQ fluorescence | inhibition, % at 10.4 µM | Q92698;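 active = mean normalized replicate activity at least 40 and at least half of replicates scoring 40 or more; inconclusive = only one of the two criteria met; inactive = mean below 40 and under half of replicates reaching 40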;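 note: 0% = median of neutral control wells and 100% = median of positive control wells; inhibitors cause a drop in the FAM fluorescence signal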
MLL AF4-AF9 inh: blocks AF4 peptide binding to human AF9. AlphaScreen, biotin-AF4 peptide binding to FLAG-AF9. AID 651704. 350,000 compounds, 0.47% hits. inhibition, % at 10 µM;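 active = every replicate reaching a set inhibition limit, whatever the replicate mean, cut at about 25% in these data; inconclusive = mean inhibition reaches that limit but some replicates miss it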;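 note: 0% = plate neutral control median and 100% = total signal loss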
RAD52 inh: blocks human RAD52 DNA annealing. P43351. recombinant RAD52 DNA annealing, FRET fluorescence. inhibition, % at 18.7 µM. 360,000 compounds, 0.46% hits. AID 651710;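 active = every replicate showing at least 50% inhibition; inconclusive = mean inhibition at least 50% but not in every replicate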
DENV2 CPE: DENV2-induced cell death inhibition. DENV2-infected cells, cytopathic effect rescue, plate reader. CPE inhibition, % at 9.99 µM. 350,000 compounds, 1.7% hits. AID 651640; in the data active = CPE inhibition above about 20%, passing the limit was not always enough; inconclusive = no clear call, values can overlap the other calls; tested in BHK-21 cells;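 note: 0% = median of neutral control wells and 100% = median of positive control wells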
dFosB act: mouse delta FosB homodimer activation | P13346 | purified delta FosB, TAMRA-CDK5 oligo fluorescence polarization; percent of positive-control signal above neutral wells | activation, % at 25 µM | 340,000 compounds, 0.99% hits;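 active = mean activation above about 17%, with every replicate also reaching it, limit read from the data, passing the limit was not always enough; inconclusive = only one of the two conditions met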
Target sequence (P13346 whole entry, looked up): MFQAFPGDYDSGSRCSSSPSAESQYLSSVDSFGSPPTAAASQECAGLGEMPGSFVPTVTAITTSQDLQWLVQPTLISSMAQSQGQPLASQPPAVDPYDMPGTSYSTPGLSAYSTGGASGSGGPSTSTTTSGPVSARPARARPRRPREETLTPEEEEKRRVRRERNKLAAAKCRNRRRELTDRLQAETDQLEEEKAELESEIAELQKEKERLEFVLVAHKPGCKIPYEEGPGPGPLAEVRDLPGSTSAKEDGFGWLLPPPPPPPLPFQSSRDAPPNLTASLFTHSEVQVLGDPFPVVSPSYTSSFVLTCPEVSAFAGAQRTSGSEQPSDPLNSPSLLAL
GSIS activator: primary screen for activators of insulin secretion dependent on glucose, INS-1E cells, GLuc reporter luminescence | activation, % at 16.6 µM | 370,000 compounds, 0.61% hits | INS-1E GLuc reporter insulin secretion, 2-3 h | AID 743287;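 active = lowest replicate activation of at least 40%, so every replicate reaches that level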;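 note: 0% = median of neutral control wells and 100% = median of IBMX positive control wells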
The depositor's hits bear a star; u = inconclusive; x = not tested or not shown; ! = not confirmed by another sample. Shown are actives, neighbours in structure and some others; about 3.1% of the full set was active somewhere.

SMILES | RAD54 branch | MLL AF4-AF9 inh | RAD52 inh | DENV2 CPE | dFosB act | GSIS activator
O=C(C[C@@H]1CC[C@@H]2[C@H](COC[C@H](O)CN2Cc2ccccc2)O1)NCCc1ccccc1 | -9 | -1 | -16 | -5 | x | -13
C[C@@H]1CN([C@@H](C)CO)C(=O)c2cc(NS(=O)(=O)c3ccc(Cl)cc3)ccc2O[C@@H](C)CCCCO[C@H]1CN(C)CC1CC1 | 3 | 9 | 8 | 84* | x | -14
COC(=O)[C@H](Cc1ccc(O)cc1)NC(=O)Cn1cnc2c(OCc3ccccc3)ncnc21 | 5 | -1 | 1 | -6 | -10 | 4
COc1ccc(CN(C)C[C@@H]2Oc3ccc(NC(=O)Nc4ccccc4)cc3C(=O)N([C@H](C)CO)C[C@H]2C)cc1 | 57* | -4 | 22 | -6 | x | 14
CN(C(=O)COC(=O)c1cccs1)c1ccccc1 | -4 | -4 | -6 | u | x | 117*
CNC[C@H]1Oc2ncc(-c3ccccc3F)cc2C(=O)N([C@@H](C)CO)C[C@H]1C | x | -1 | x | x | x | 10
CCOc1ncccc1C(=O)OCC(=O)NCCc1ccccc1 | 5 | x | x | x | 6 | 1
CN(Cc1ccccc1)C(=O)c1nc[nH]c1C(=O)N1CCN(C(=O)OC(C)(C)C)CC1 | 3 | -2 | 5 | 42* | 5 | -12
CC1=CC(C)(C)N2C(=O)C(=O)c3cc(OC(=O)c4ccco4)cc1c32 | x | 31* | -2 | -5 | -31 | -17
C[C@H]1CN([C@@H](C)CO)C(=O)Cc2cc(NS(=O)(=O)c3cccs3)ccc2O[C@@H]1CN(C)S(=O)(=O)c1ccccc1 | -4 | 2 | 5 | 41* | x | 3
CCOC(=O)/C=C/C(=O)Nc1ccc(Oc2ccccc2)cc1 | x | -2 | -9 | 9 | -5 | -30
Cc1ccccc1-c1ccc(C2[C@@H]3CN(Cc4cocn4)C[C@H]2N3)cc1 (stereo partly drawn) | x | x | x | 17 | x | 0
C[C@@H]1CCCCO[C@H](CN(C)CC2CCCCC2)[C@@H](C)CN([C@H](C)CO)C(=O)c2cc(NC(=O)Nc3cccc4ccccc34)ccc2O1 | 10 | 8 | 8 | -3 | x | -9
CCCc1c(C)c2ccc(OCC(C)=O)cc2oc1=O | 5 | x | x | x | -18 | 51*
C[C@@H](O)C#Cc1cnc2c(c1)C(=O)N([C@@H](C)CO)C[C@H](C)[C@@H](CN(C)C(=O)Cc1ccccn1)O2 | 3 | -4 | -4 | 11 | x | 28
Cc1ccc(S(=O)(=O)N[C@@H]2CC[C@@H](CCNC(=O)C3CCOCC3)O[C@@H]2CO)cc1 | -3 | -7 | 21 | 3 | x | 7
O=C(CSc1nc2ccccc2c(=O)n1-c1ccccc1)NCc1ccc2c(c1)OCO2 | 5 | x | x | x | -1 | 110*
C/C=C/c1ccc(C2[C@@H]3CN(Cc4ccc5c(c4)OCO5)C[C@H]2N3)cc1 (stereo partly drawn) | x | 14 | 61*! | -2 | x | -2
CCOC(=O)C[C@H]1c2cc(F)ccc2S(=O)(=O)N1c1ccccc1 | 12 | -2 | -8 | -7 | -1 | -13
N#C[C@@H]1[C@@H](c2ccc(-c3cccc(F)c3)cc2)[C@H](CO)N1c1nc(-c2ccccc2)cs1 | x | 1 | -30 | 90* | x | -4
CC(C)C#Cc1ccc2c(c1)O[C@H](CN(C)S(=O)(=O)c1cn(C)cn1)[C@H](C)CN([C@H](C)CO)S2(=O)=O | -10 | -1 | 4 | -7 | x | -4
O=C(N[C@@H]1CC[C@H](CCn2cc(Cc3ccccc3)nn2)O[C@H]1CO)c1ccccn1 | -2 | -2 | -6 | -1 | x | -6
Cc1ccc(NC(=O)c2ccc3c(c2)OCO3)cc1Cl | 15 | -3 | -5 | 22* | -7 | x
CCOC(=O)c1c(C)[nH]c(C(=O)OCC(=O)Nc2cc(Cl)ccc2OC)c1C | -6 | x | x | x | -1 | x
C[C@@H]1CCCCO[C@H](CN(C)Cc2ccccc2)[C@@H](C)CN([C@@H](C)CO)C(=O)c2cc(NC(=O)CCC(F)(F)F)ccc2O1 | 3 | -2 | 2 | 9 | x | -7
SMILES | RAD54 branch | MLL AF4-AF9 inh | RAD52 inh | DENV2 CPE | dFosB act | GSIS activator
N#C[C@@H]1[C@@H](c2ccc(C#Cc3ccccc3F)cc2)[C@H](CO)N1C(=O)C1CCC1 | -4 | 0 | -13 | 30* | x | -2
O=S(=O)(c1ccccc1F)N1C[C@@H]2N[C@H](C1)C2c1ccc(/C=C/c2ccccc2)cc1 (stereo partly drawn) | x | 1 | 74*! | -5 | x | 171*!
CCN(CC)CCCn1c2c(c(SCC(=O)Nc3cc(C)cc(C)c3)nc1=O)CCC2 | 0 | 2 | -2 | 22* | x | x
O=c1[nH]cnc2c1sc1nc3c(c(-c4ccc(Cl)cc4)c12)CCC3 | 7 | x | x | x | -23 | 18
CCOC(=O)c1nc(-c2ccccc2)oc1N(C)C | -9 | x | x | x | -8 | 84*
NC(=O)c1c(NC(=O)Cn2nc(C(=O)O)c3ccccc3c2=O)sc2c1CCCC2 | x | -1 | -10 | 6 | 91* | 9
C/C=C/c1ccc([C@H]2[C@@H](CN(C)C(=O)CC)N(C(=O)NC(C)C)[C@H]2CO)cc1 | -8 | -3 | 0 | 27* | x | 10
COc1ccc(C#Cc2ccc([C@@H]3[C@H](CO)N4CCCCN(Cc5ccccc5F)C[C@@H]34)cc2)cc1 | 18 | 31* | 41 | -31 | x | 50*
O=C(NCC[C@@H]1CC[C@H](NS(=O)(=O)c2ccc(Cl)cc2)[C@H](CO)O1)c1ccc2c(c1)OCO2 | -3 | -1 | -17 | -4 | x | -2
CCC(=O)Nc1nnc(Sc2ccc(N(C)C)cc2)s1 | x | x | x | x | -1 | 50*
O=C(Nc1ccc2c(c1)OCCO2)C(c1ccncc1)n1c(=O)c(-c2ccco2)nc2ccccc21 (stereo not drawn) | x | 8 | -3 | 17 | x | 24
COc1ccc(/C=N/n2c(-c3ccco3)nc3ccccc3c2=O)cc1 | 2 | x | -8 | x | -7 | 7
Cc1sc2ncn(CC(=O)NCCc3ccccc3)c(=O)c2c1C | 0 | x | x | x | -1 | x
COc1ccc(S(=O)(=O)N2CC[C@@H]3[C@H]2c2cc(C#Cc4ccccc4OC)ccc2N[C@@H]3CO)cc1 | -9 | 1 | -17 | 46* | x | 11

Compound activity as filed in PubChem.
